D2 PAM-1 – HTS Assay for Positive Allosteric Modulators of the Human D2 Dopamine Receptor: Primary Screen for Potentiators; D(2) dopamine receptor (Homo sapiens), P14416; HEK293 T-REx D2, calcium flux, EC20 dopamine potentiation; potentiation, % at 10 µM; 0.34% of 340,000 active; AID 485347, 2010;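 active = potentiation over 3 SD above the plate norm, cut at about 30% in these data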
Target sequence (P14416 whole entry, looked up): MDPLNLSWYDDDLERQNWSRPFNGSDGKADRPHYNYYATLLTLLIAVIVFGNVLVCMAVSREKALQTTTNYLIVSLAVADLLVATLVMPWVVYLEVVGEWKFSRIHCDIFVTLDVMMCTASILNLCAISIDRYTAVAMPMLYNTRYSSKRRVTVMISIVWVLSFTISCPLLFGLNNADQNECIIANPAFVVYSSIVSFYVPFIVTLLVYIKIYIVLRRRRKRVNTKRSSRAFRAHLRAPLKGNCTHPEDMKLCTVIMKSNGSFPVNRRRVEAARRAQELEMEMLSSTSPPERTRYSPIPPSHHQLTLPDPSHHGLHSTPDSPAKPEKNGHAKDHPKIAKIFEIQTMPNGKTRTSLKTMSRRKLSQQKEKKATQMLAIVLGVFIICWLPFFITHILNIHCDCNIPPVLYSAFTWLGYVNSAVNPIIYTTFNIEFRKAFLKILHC
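Tetracycline-induced HEK293 T-REx cells force-coupled to calcium signalling expressed D2; compounds were pin-added after a 10 s baseline, read kinetically 180 s, then an EC20 dopamine challenge followed with a further 180 s calcium read.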
D2 ag-1 – Beta-Arrestin HTS for Positive Allosteric Modulators of the Human D2 Dopamine Receptor: Agonists. DiscoveRx PathHunter D2 beta-arrestin, luminescence, 90 min; 100% = 57 uM dopamine signal. activation, % (no concentration beside the values). 0.084% of 360,000 active. AID 624465, 2012; in the data active = activation above about 40%; inconclusive = between about 15% and that limit
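DiscoveRx PathHunter D2 beta-arrestin cells (2,100/well) attached overnight, then compound-stimulated 90 min at 37 C in HBSS/10 mM HEPES/0.1% Tween-20 buffer; beta-galactosidase complementation read by luminescence after 1 h at ambient temperature. Dopamine 57 uM final (EC100) as control.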
D2 antagonist – HTS Assay for Allosteric Antagonists of the Human D2 Dopamine Receptor: Primary Screen for Antagonists; 2% of 340,000 active; inhibition, % at 10 µM; HEK293 TREx D2 cells, calcium flux, dopamine EC80; in the data active = inhibition above about 30%; inactive = below that, where a call was filed
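Cells plated overnight at 30 C with tetracycline; no-wash calcium dye, 30–90 min RT; 10 s baseline; compound pinned; 180 s read; EC80 dopamine added; another 180 s read.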
D2 PAM-2 – Beta-Arrestin HTS for Positive Allosteric Modulators of the Human D2 Dopamine Receptor: Potentiators; D(2) dopamine receptor (Homo sapiens), P14416; DiscoveRx D2 beta-arrestin cells, luminescence, 90 min; 100% = 57 uM dopamine signal; potentiation, % (concentration not given with the values); 0.23% of 360,000 active; AID 624464, 2012; in the data active = potentiation above about 50%; inconclusive = mostly about 30% to 49%
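PathHunter D2 cells, attached overnight at 37 deg C, received compound in DMSO plus dopamine at EC20 (50 nM final) for 90 min at 37 deg C. Beta-arrestin recruitment was read as luminescence after 1 h with detection reagent at ambient temperature.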
D2 ag-2 – HTS Assay for Allosteric Agonists of the Human D2 Dopamine Receptor: Primary Screen for Agonists; 0.53% of 340,000 active; HEK293 T-REx D2 cells, calcium flux agonist mode; activation, % at 2 µM; D(2) dopamine receptor (Homo sapiens), P14416;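 active = activation over 3 SD above normal in the single-dose calcium agonist read, cut at about 30% in these data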
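Tetracycline-induced HEK293 T-REx cells with force-coupled D2 receptor, plated overnight at 30 C, loaded with no-wash calcium dye. After a 10 s baseline, compound was pin-added and calcium flux read kinetically for 180 s; calcium rises flagged agonists.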
Each line names hits and unclear results; the compound was inactive in the other large screens. Only some compounds are listed: those with a hit (about 2.4% of all), similar ones and a draw of the others.

CCC(=O)N1CCCc2cc(S(=O)(=O)N3CCN(c4ncccn4)CC3)ccc21	D2 antagonist 31
O=C(COC(=O)/C=C/c1cccc(C(F)(F)F)c1)NCCN1C(=O)CSC1=O	none
Nc1nc2c(s1)CCc1c-2cnn1-c1ccccc1	D2 ag-1 40
CCCCC(=O)Nc1nnc(S(=O)(=O)N(CC)c2ccc(OC)cc2)s1	none
COc1ccc(CN(C(=O)c2ccc(OCC(C)C)cc2)C2CCS(=O)(=O)C2)cc1 (stereo not given)	none (no result: D2 ag-1, D2 antagonist, D2 PAM-2)
O=C(CCCc1ccccc1)c1ccccc1	none
CN(Cc1nccs1)C(=O)C1CCC(=O)N(CCc2ccc(Cl)cc2)C1 (stereo not given)	D2 antagonist 33
COc1cc(/C=N/NC(=O)c2ccncc2)cc(OC)c1OC	none
CC(C)(C)C(=O)/C=c1\s/c(=C\c2ccc(-c3ccc([N+](=O)[O-])cc3)o2)c(=O)n1CC(=O)NC(N)=O	D2 antagonist 91, D2 ag-2 206
COc1ccc(C(CNC(=O)c2cc3c(s2)CCC(C)C3)N2CCCC2)cc1 (stereo not given)	D2 antagonist 72
O=C1c2cc3ccccc3c(-c3ccccc3)c2C(=O)N1c1ccccn1	D2 antagonist 46.5
Cc1cccc(NC(=S)NC2CCN(Cc3ccccc3)CC2)c1C	D2 antagonist 93.9
CC(=O)C(Cc1ccccc1)NC(=O)CN1CCc2ccccc2C1 (stereo not given)	none
COC(=O)CCC(=O)OC1(C)C(=O)C2=CN(C(CO)CO)C(c3ccc(OC)cc3)=CC2=C(Br)C1=O (stereo not given)	D2 antagonist 30.0 (no result: D2 ag-1, D2 PAM-2)
CC1=C(C)/C(=N\OS(=O)(=O)c2ccc(C)cc2)C=CC1=O	D2 ag-1 48.1, D2 PAM-2 67.0 (no result: D2 antagonist, D2 ag-2)
N#Cc1ccc(C(=O)Nc2ccc([N+](=O)[O-])cc2)c(F)c1	none
COc1ccccc1NC(=S)NNC(=O)c1nn(C)c(C)c1Br	none
Oc1ccccc1C1Nc2cccc3cccc(c23)N1	D2 PAM-2 61
CCc1nc2c(OCc3cccc(Cl)c3)cccn2c1N(C)C(=O)C1CC1	none (no result: D2 PAM-1, D2 antagonist, D2 ag-2)
CCc1ccccc1NC(=O)C1(S(=O)(=O)c2ccc(C)cc2)CC1	none
COc1cccc2sc3cc(C#CC4(O)CCCCC4)ccc3c(=O)c12	D2 ag-1 inconclusive (no result: D2 PAM-1, D2 antagonist, D2 ag-2)
O=C(C1COc2ccccc2O1)N1CCN(c2ccccc2)CC1 (stereo not given)	D2 antagonist 41
Cc1ccc2nc(N3C(=O)C(O)=C(C(=O)c4ccco4)C3c3ccc(C)o3)sc2c1 (stereo not given)	D2 antagonist 31
CC(OC(=O)c1ccc(NC(=O)CC#N)cc1)C(=O)NCCC1=CCCCC1 (stereo not given)	D2 antagonist 38.3
CCOc1cc(C2C(C(=O)OC)=C(C)N=C3SC(C)C(=O)N32)ccc1OC(C)=O (stereo not given)	none
O=C(Nc1nnc([C@@H]2C[C@H](O)[C@@H](CO)O2)s1)c1cccc(C(F)(F)F)c1	none (no result: D2 PAM-1, D2 antagonist, D2 ag-2)
CC1(OC(=O)C2CCCC2)C(=O)C=C2C=C(c3ccsc3)N(c3ccccc3)C=C2C1=O (stereo not given)	D2 antagonist 36.0
COCCn1c(C)cc(/C=C2/SC(=O)N(CC(=O)N3CCCC3)C2=O)c1C	D2 antagonist 34
C=CCc1ccc(OCCCNCc2ccccc2)c(OC)c1	D2 antagonist 62
Cc1cccc(C)c1NC(=O)CNC(=O)CCCc1c[nH]c2ccccc12	none
COc1ccc(S(=O)(=O)N2CCCCCC2)cc1C(=O)N(C)CC(=O)Nc1ccccc1C(F)(F)F	none
CC(=O)c1cc(-c2ccccc2)n(CCC(=O)Nc2nc3c(C)cccc3s2)c1C	none (no result: D2 ag-1, D2 antagonist, D2 PAM-2)
O=c1cc(/C=C/c2ccccc2)oc2c1ccc1ccccc12	none
N#CCSc1ccccc1NC(=O)COC(=O)C1CCN(C(=O)c2ccc(Cl)cc2)CC1	none (no result: D2 PAM-1, D2 antagonist, D2 ag-2)
O=C(Nc1cccc(Cl)c1)NC1CCN(C2CCCCC2)C1 (stereo not given)	D2 antagonist 85
Cc1cccc(NS(=O)(=O)c2c(C)nc3sccn3c2=O)c1C	none (no result: D2 ag-1, D2 antagonist, D2 PAM-2)
Cc1cc(C)cc(NC(=O)CCCc2nc(-c3ccco3)no2)c1	none (no result: D2 ag-1, D2 antagonist, D2 PAM-2)
Cc1c(C)c2c(OCC(=O)NCc3ccco3)cc3c(c2oc1=O)CCC(C)(C)O3	D2 antagonist 30
Cc1ccc(C2C(C(=O)c3cccs3)=C(O)C(=O)N2c2nnc(C)s2)cc1 (stereo not given)	D2 ag-2 40
CCOc1ccc(OCCCC(=O)NCCc2ccc(OC)cc2)cc1	none
COCCNC(=O)C1CCCN(C(=O)c2cc(-c3cccs3)oc2C)CC1 (stereo not given)	none (no result: D2 PAM-1, D2 antagonist, D2 ag-2)
Cc1cc(C)nc(SCC(=O)N2CCc3ccccc32)n1	none (no result: D2 PAM-1, D2 antagonist, D2 ag-2)
CC(C)c1cc(-c2nc(-c3ccccc3)no2)n[nH]1	none (no result: D2 ag-1, D2 antagonist, D2 PAM-2)
O=c1c2sc3ccccc3c2n(Cc2ccc(F)cc2)c(=O)n1Cc1ccco1	none (no result: D2 ag-1, D2 antagonist, D2 PAM-2)
CCOC(=O)C(C)(C)Sc1nc2c(cnn2-c2ccc(C)cc2)c(=O)[nH]1	D2 antagonist 48
CNS(=O)(=O)c1cn(CC(=O)N2CCN(c3ccccc3F)CC2)cc1S(=O)(=O)NC	none (no result: D2 ag-1, D2 antagonist, D2 PAM-2)
CC1CCN(CCOc2cccc(Br)c2)CC1	D2 antagonist 98
O=C(Nc1nnc(N2CCCCCC2)s1)Nc1ccccc1C(F)(F)F	none (no result: D2 ag-1, D2 antagonist, D2 PAM-2)
O=C(c1ccc(NS(=O)(=O)c2ccc(F)cc2)cc1)N1CCC1	D2 antagonist 41.8
CN(C)CCCNCCCNC(=O)c1ccccn1	none
Brc1ccc(Oc2ncc(CN3CCN(c4ccccc4)CC3)s2)cc1	D2 ag-1 45
CCOc1ccc2nc(N3CCN(C(=O)c4ccc5c(c4)CCCC5)CC3)sc2c1	none (no result: D2 ag-1, D2 antagonist, D2 PAM-2)
CC1CCN(CCc2nc3cc(NC(=O)COc4ccccc4)ccc3n2C)CC1	D2 antagonist 59
CC1=C/C(=N\OS(=O)(=O)c2ccccc2)C(C)=CC1=O	D2 ag-1 inconclusive, D2 PAM-2 79.4
CCCN1CCN(CCCNC(=O)c2cc3c(=O)[nH]c4ccc(C)cc4c3s2)CC1	D2 antagonist 42.6
CCN(CC)CCNC(=O)c1ccc2c(c1)NC(=O)C(CS(=O)(=O)Cc1cccc(Br)c1)N2 (stereo not given)	none (no result: D2 ag-1, D2 antagonist, D2 PAM-2)

Source: PubChem BioAssay
